Assay results reported in the supplement of paper PMC3545927.
The other results are listed elsewhere or left out. The true hit rate is not given.

Target: furin, P09958
Test: furin cleavage Z-score vs untreated control; higher = more cleavage, active = 3.5 or more, inactive = 1 or less, 8 variable residues between constant flanks
How it was run: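 Magnetic beads held 8-mer peptides by the N-terminus, each fused to a cDNA oligonucleotide, and purified furin was added for 7.5, 15 or 30 min. Released DNA was sequenced after PCR adapter tagging. The cleavage Z-score is the log count relative to furin-free reactions, lowess-adjusted and divided by median absolute deviation.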
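Further: purified furin at 1:10 enzyme:substrate in 50 mM HEPES pH 7.5.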

Sequence of furin, P09958 (P09958 whole entry): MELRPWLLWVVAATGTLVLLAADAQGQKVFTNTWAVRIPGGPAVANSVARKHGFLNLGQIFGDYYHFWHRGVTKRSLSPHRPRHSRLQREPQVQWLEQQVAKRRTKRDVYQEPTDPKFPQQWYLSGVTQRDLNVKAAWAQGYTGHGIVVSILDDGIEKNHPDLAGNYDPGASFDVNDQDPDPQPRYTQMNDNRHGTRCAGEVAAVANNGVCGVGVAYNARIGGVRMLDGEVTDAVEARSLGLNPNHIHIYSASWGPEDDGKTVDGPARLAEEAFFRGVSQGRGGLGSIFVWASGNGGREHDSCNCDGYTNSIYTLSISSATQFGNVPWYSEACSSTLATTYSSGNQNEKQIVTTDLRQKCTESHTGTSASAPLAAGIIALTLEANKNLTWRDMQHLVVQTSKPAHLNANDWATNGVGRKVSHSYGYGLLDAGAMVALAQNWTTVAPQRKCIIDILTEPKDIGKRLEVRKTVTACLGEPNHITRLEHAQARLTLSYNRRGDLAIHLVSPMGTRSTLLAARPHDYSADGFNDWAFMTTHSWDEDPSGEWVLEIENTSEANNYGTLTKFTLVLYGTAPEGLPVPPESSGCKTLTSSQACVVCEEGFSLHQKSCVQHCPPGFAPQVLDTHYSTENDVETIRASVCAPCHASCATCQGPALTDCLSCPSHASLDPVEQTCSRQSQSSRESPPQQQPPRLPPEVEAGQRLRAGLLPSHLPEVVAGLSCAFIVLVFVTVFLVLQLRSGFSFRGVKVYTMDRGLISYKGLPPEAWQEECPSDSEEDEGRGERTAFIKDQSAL

Sequence	furin cleavage Z-score (7.5 min)	furin cleavage Z-score (15 min)	furin cleavage Z-score (30 min)
CAMEECNQHLAGNASASA [HC38]	0.469 (inactive)	2.66	0.708 (inactive)
CARCARSSFTAGNASASA [FS-2895]	-1.39 (inactive)	-0.507 (inactive)	-0.615 (inactive)
CAVPAKSVCGAGNASASA [HC409]	-1.6 (inactive)	0.783 (inactive)	-0.986 (inactive)
CALHCPTDCFAGNASASA [HC450]	0.987 (inactive)	-0.346 (inactive)	0.0192 (inactive)
CAHSYSPGEIAGNASASA [HC1608]	-0.391 (inactive)	-1.22 (inactive)	-0.845 (inactive)
CAYHHKFNSSAGNASASA [HC382]	-0.863 (inactive)	-0.739 (inactive)	-0.583 (inactive)
CAARPRWIWFAGNASASA [HC1654]	0.126 (inactive)	1.51	1.36
CAGPGREDRFAGNASASA [FS-1590]	0.0501 (inactive)	-0.782 (inactive)	0.43 (inactive)
CAARNRQKRFAGNASASA [FS-1308]	9.16 (active)	10.4 (active)	8.81 (active)
CATVGRVKRFAGNASASA [FS-306]	9.9 (active)	9.6 (active)	9.08 (active)
CAVCARAQAPAGNASASA [HC957]	-0.611 (inactive)	-0.626 (inactive)	0.901 (inactive)
CAPIDTTIMAAGNASASA [HC1437]	-1.63 (inactive)	0.33 (inactive)	-1.75 (inactive)
CAMVECSQHLAGNASASA [HC1690]	1.97	0.64 (inactive)	0.696 (inactive)
CAHDVVCCSMAGNASASA [HC2115]	-0.409 (inactive)	-0.66 (inactive)	0.0366 (inactive)
CAVKCCSMSYAGNASASA [HC2014]	-0.221 (inactive)	0.288 (inactive)	-1.16 (inactive)
CAQLRRHIDLAGNASASA [HC289]	-1.12 (inactive)	0.114 (inactive)	0.176 (inactive)
CALSFRLKRNAGNASASA [FS-1372]	12.3 (active)	11.1 (active)	9.61 (active)
CAQLRRYPRNAGNASASA [FS-1249]	10 (active)	10.4 (active)	8.2 (active)
CAQLRRLKRNAGNASASA [FS-284]	13 (active)	12.1 (active)	9.76 (active)
CATARHTPVNAGNASASA [HC1570]	-0.556 (inactive)	-0.38 (inactive)	-0.627 (inactive)
CAASAYQVRNAGNASASA [HC255]	2.82	-0.339 (inactive)	0.446 (inactive)
CANSTALNCNAGNASASA [HC372]	1.61	1.23	0.944 (inactive)
CAVYYLTRDPAGNASASA [HC1561]	-0.916 (inactive)	-0.905 (inactive)	-0.163 (inactive)
CAEEVSFRVGAGNASASA [HC1232]	0.0764 (inactive)	1.08	-0.114 (inactive)
CATVVTSTWVAGNASASA [HC2158]	0.721 (inactive)	0.128 (inactive)	0.308 (inactive)
CAINSVWKDLAGNASASA [HC1430]	0.0949 (inactive)	0.0646 (inactive)	0.992 (inactive)
CAFCCRKKRRAGNASASA [FS-586]	3.8 (active)	4.73 (active)	5.93 (active)
CAEILRKSRRAGNASASA [HC1297]	-0.468 (inactive)	1.48	-0.599 (inactive)
CAHSERKKRRAGNASASA [FS-249]	8.63 (active)	10.6 (active)	10.2 (active)
